Drawing on ChEMBL document CHEMBL5308504, “Tm Shift (DSF) assay results for EUbOPEN Chemogenomics Library” (2023), this text covers ΔTm for 39 compounds.

What is called ΔTm is the change in melting temperature against a reference sample.

This assay deals with Bromodomain-containing protein 4 (Homo sapiens) (UniProt O60885). The following applies: Compound concentration 20.0 uM, Protein concentration 2.0 uM, Result type QC Liability.
`C[C@H](CCC(=O)O)[C@H]1CC[C@H]2[C@@H]3CC[C@@H]4C[C@H](O)CC[C@]4(C)[C@H]3C[C@H](O)[C@]12C`: the shift in melting temperature (ΔTm) was -3.05 °C.

Regarding `COc1ccc(C(=O)N[C@H](C)c2cccc(C(=O)Nc3nc4c(s3)CN(C)CC4)c2)cc1C`, the thermal shift (ΔTm) is -1.18 °C.

Regarding `Nc1nccc(-c2c(-c3ccc(F)cc3)ncn2C2CCN(Cc3ccon3)CC2)n1`, the ΔTm is -2.58 °C.

On to `c1ccc2c(c1)SCc1c-2[nH]c2ccccc12`, for which the ΔTm is -15.3 °C.

Regarding `CCOC(=O)Nc1ccc2c(c1)N(C(=O)CN(CC)CC)c1ccccc1CC2`, the thermal shift (ΔTm) was -1.53 °C.

As for `Cc1ccc(-n2nc(C(C)(C)C)cc2NC(=O)Nc2ccccc2F)cc1`, the thermal shift (ΔTm) was -1.72 °C.

Consider `C=CC1C[C@]1(NC(=O)[C@@H]1C[C@@H](Oc2cc(-c3csc(NC(=O)C(C)C)n3)nc3c(Br)c(OC)ccc23)CN1C(=O)[C@@H](NC(=O)OC1CCCC1)C(C)(C)C)C(=O)O` (some centres undefined), for which the ΔTm is 1.06 °C.

On to `Cc1cc([N+](=O)[O-])c(NS(=O)(=O)c2cccc(C(=O)O)c2)cc1-c1cccnc1`, for which the thermal shift (ΔTm) was -0.44 °C.

As for `Cc1cc(-c2cc3ncccc3c(OC[C@H]3CCCNC3)n2)ccc1N(C)C`, the shift in melting temperature (ΔTm) is -2.56 °C.

On to `COc1ccccc1-c1cc(Nc2cccc(CS(N)(=O)=O)c2)ncn1`, for which the thermal shift (ΔTm) is -0.36 °C.

Consider `CN(c1ccc(C(F)(F)F)cc1)S(=O)(=O)c1ccc(C(=O)Nc2nc(-c3ccccn3)cs2)cc1`, for which the ΔTm was found to be 6.63 °C.

Take `CC(C)Nc1ncnc2cc(OCc3cccc([S@@](C)(=N)=O)c3)c(Br)cc12`: the ΔTm was 0.34 °C.

Consider `C[C@@H]1COCCN1c1cc(=O)n2c(n1)N(Cc1cncc(Cl)c1)[C@H](C(F)(F)F)CC2`, for which the ΔTm is -0.07 °C.

As to `CCc1ccccc1C(=O)Nc1n[nH]c2c(C)c(F)c(C3C(C#N)=C(C)N(C)C(C)=C3C#N)cc12`, the ΔTm is -3.05 °C.

With `CN[C@@H](C)C(=O)N[C@H](C(=O)N1CCC[C@H]1c1nc(C(=O)c2ccc(F)cc2)cs1)C1CCCCC1`, the thermal shift (ΔTm) is -3.21 °C.

As to `O=C(O)c1ccnc(N2CC(O)(c3ccc(OCc4c(-c5c(Cl)cccc5Cl)noc4C4CC4)cc3Cl)C2)c1`, the ΔTm is -4.33 °C.

With `CC(C)S(=O)(=O)c1ccccc1Nc1nc(N[C@@H]2CCCN(CCCCCCCNC(=O)COc3cccc4c3C(=O)N(C3CCC(=O)N(C)C3=O)C4=O)C2)ncc1Cl` (some centres undefined), the ΔTm is -2.43 °C.

Regarding `FC(F)c1cncc(-c2ccc3ncc4nnc(C5=CCCOCC5)n4c3c2)c1`, the ΔTm is -0.98 °C.

`CCCCC[C@H](O)/C=C/[C@H]1[C@H](O)CC(=O)[C@@H]1CCCCCCC(=O)O`: the ΔTm was -1.54 °C.

With `Cc1ccc(C(=O)Nc2cc(N3CCN(C)CC3)cc(C(F)(F)F)c2)cc1-n1cc(-c2cnn(C)c2C)nn1`, the ΔTm is -2.13 °C.

Turning to `CCCCCCCC/C=C\CCCCCCCC(=O)NCCO`, the ΔTm was -1.73 °C.

With `Cc1nsc(Nc2cnc(C(F)(F)F)cn2)c1C(=O)Nc1ccc(O[C@H]2CCCN(CC(F)(F)F)C2)nc1`, the ΔTm came to 1.66 °C.

With `CC1(C)CCN(C(=O)C2CN(c3c4c(nc5ccnn35)CCNCC4)C2)C1`, the ΔTm is -0.32 °C.

For the compound `CCN(C(=O)CO)[C@H]1CN(/C(=N\C#N)Nc2cccc(OC(F)F)c2)N=C1c1ccc(Cl)c(Cl)c1`, the ΔTm came to 3.5 °C.

For the compound `COc1ccc(CSc2nnc(-c3ccc4ncsc4c3)o2)cc1C(F)(F)F`, the shift in melting temperature (ΔTm) is -5.83 °C.

Regarding `C[C@@H]1Cc2c([nH]c3ccccc23)[C@@H](c2c(F)cc(/C=C/C(=O)O)cc2F)N1CC(C)(C)F`, the thermal shift (ΔTm) was determined as 0.36 °C.

On to `C=C1/C(=C\C=C2/CCC[C@]3(C)[C@@H]([C@H](C)CCCC(C)(C)O)CC[C@@H]23)C[C@@H](O)C[C@@H]1O`, for which the ΔTm is -7.29 °C.

As to `Cc1cc2ncnn2cc1Nc1ncc2c(n1)n(C1CCOCC1)c(=O)n2C`, the ΔTm is -1.59 °C.

On to `COCCN(C)c1ccc(NC(=O)/C=C(\C)c2ccc3ccccc3c2)c(C(=O)O)c1`, for which the shift in melting temperature (ΔTm) was -1.96 °C.

Take `O=C(O)[C@]1(Cc2cccc(Nc3nccs3)n2)CC[C@@H](Oc2cccc(Cl)c2F)CC1`: the thermal shift (ΔTm) is 0 °C.

`Clc1ccccc1C(c1ccccc1)(c1ccccc1)n1ccnc1`: the shift in melting temperature (ΔTm) was -5.6 °C.

`CCn1c(=O)c2c(C)c(C(=O)N3CCC(O)CC3)sc2n(CCC(F)(F)F)c1=O`: the ΔTm is -12.7 °C.

`Clc1ccc(-c2nc3sccn3c2/C=N/OCc2ccc(Cl)c(Cl)c2)cc1`: the ΔTm was -1.58 °C.

As for `CCOC(=O)c1cc2cc(-c3cc(C(=O)NCc4ccc(C(=O)O)cc4)nn3C)ccc2[nH]1`, the ΔTm was -0.14 °C.

For `Nc1ncnc2c1c(COc1cccc(Cl)c1)nn2C1CCOCC1`, the ΔTm was -0.35 °C.

For `O=C1CCCc2[nH]c(-c3ccnc(NCC4CC4)c3)c(Nc3ccccc3)c21`, the ΔTm is -0.67 °C.

For `CC1CNCCc2c1nc1ccnn1c2N1CC(C(=O)N2CCC(C)(C)C2)C1` (centres undefined), the ΔTm is -3.66 °C.

In the case of `CC1=C(C(=O)OCCO)[C@@H](c2ccc(C#N)cc2)NC(=O)N1c1cccc(C(F)(F)F)c1`, the thermal shift (ΔTm) turned out to be 0.01 °C.

Consider `CCS(=O)(=O)c1cc2cc(C[C@](O)(CC(C)(C)c3ccc(F)cc3C(N)=O)C(F)(F)F)[nH]c2cn1`, for which the thermal shift (ΔTm) is -2.16 °C.
